A short description of the first assay: COS7 lysate on small-molecule microarray, probe aHis, 635 nm (AID 1123).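 Note: z-score combines 667nm fluorescence intensity with signal-to-noise per printed compound spot.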 The following applies: COS7 cell lysate, fluorescence, higher = more signal.
Consider `O=C1O[C@H](c2ccccc2)[C@H](c2ccccc2)N2[C@H]1[C@@H](C(=O)NC[C@H](O)c1ccccc1)[C@]1(C(=O)Nc3ccc(C#CCCO)cc31)[C@H]2c1ccc(OCCO)cc1`, for which the composite z-score came to 1.7.
In turn, `CCC(CC)C(O)C1C=CC2C(=O)N(c3ccccc3)C(=O)C2N1Nc1ccc(C(C)C)cc1` (configuration not stated) showed a composite z-score of 2.24.
Turning to `C=CCC(OC(C)=O)[C@@H]1[C@@H](N(Cc2cccc3ccccc23)C(=O)Cc2ccc(OC)cc2)c2cc(OCCCO)ccc2N1C(=O)c1ccc2ccccc2n1` (some centres not stated), the composite z-score amounted to 0.979.
In the case of `C=C(C)c1cc2c(c(CCCCCC)n1)[Si](C(C)C)(C(C)C)OC2`, the composite z-score was -0.369.
On to `COCCOC(=O)N1C(=O)[C@@]2(c3cc(C#CC4=CCCCC4)ccc31)[C@H](c1ccccc1OCCO)N1[C@H](c3ccccc3)[C@H](c3ccccc3)OC(=O)[C@H]1[C@@H]2C(=O)Nc1nc2ccccc2s1`, for which the composite z-score was determined as 1.06.
For the molecule `O=C1NC(=O)C2C1C=CC(C(O)c1cccc3ccccc13)N2Nc1ccc(Cl)cc1Cl` (configuration not stated), the composite z-score was determined as 2.12.
Molecule `CN(C)C(=O)[C@@]1(Cc2ccccc2CN=[N+]=[N-])N=C(c2ccc(OCCCO)cc2)O[C@H]1c1ccccc1CN=[N+]=[N-]` yielded a composite z-score of 2.79.

The nature of another assay: probe aLAP1 signal on lysate-treated microarray – cell lysate, small-molecule microarray, COS7 lysate, primary screen (AID 1124).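 Note: lysate comes from COS7 cells expressing LAP1 and is applied at 0.3 µg/mL; score merges spot fluorescence near 667 nm with signal-to-noise over triplicate slides.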 The following applies: probe aLAP1, fluorescence, higher = more signal.
`Cc1ccccc1C(O)C1C=CC2C(=O)N(C)C(=O)C2N1N(c1ccccc1)c1ccccc1` (configuration not stated) came in with a composite z-score of 0.307.
`COc1ccc([Si](C)(C)[C@@H]2[C@@H](CC(=O)N(CCO)Cc3ccccc3)O[C@]3(C(=O)N(Cc4cccc(N5C(=O)c6cccc7cccc5c67)c4)c4ccccc43)[C@H]2C)cc1` yielded a composite z-score of 0.0553.
The same measure, in the same setting: next, `C=C[C@@H](COC(C)=O)N(C(=O)OC(C)(C)C)S(=O)(=O)c1ccc(Br)cc1`: -0.101; `C=C(COC)/C(=C/C[C@H](OC(C)=O)c1ccc(OCCO)cc1)c1cc(C(=O)OC)ccc1OC`: -0.0565.
`Cc1ccc(S[C@]2(C(=O)NCC(F)(F)F)CC(=O)N(Cc3ccccc3C(F)(F)F)[C@@H]2c2ccc(CO)cc2I)cc1` registered a composite z-score of 0.116.
Take `COC(=O)[C@@]1(Cc2ccc(F)cc2)[C@H]2c3cc(C(=O)N4CCCC4)n(CCc4ccc(O)c(O)c4)c3C[C@H]2CN1C(=O)c1ccccc1`: the composite z-score amounted to 0.543.
In turn, `COCCOC(=O)N1C(=O)[C@@]2(c3cc(C#CCC(C(=O)OC)C(=O)OC)ccc31)[C@H](C(=O)N1CCc3cc(OC)c(OC)cc3C1)[C@H]1C(=O)O[C@H](c3ccccc3)[C@H](c3ccccc3)N1[C@@H]2c1ccc(OCCO)cc1` came in with a composite z-score of 0.519.
Regarding `COc1ccc(CCN2C(=O)[C@@]3(Cc4ccccc42)c2ccccc2C(=O)N(Cc2ccccc2OC)[C@H]3c2ccc(CO)cc2)cc1`, the composite z-score was -0.778.
For `CN(C)CCCNC(=O)[C@@]1(c2ccc([N+](=O)[O-])cc2)CC(=O)N(CC23CC4CC(CC(C4)C2)C3)[C@@H]1c1ccc(CO)cc1I`, the composite z-score was 0.457.
`CCCC[C@@H]1C[C@H]1[C@@H](NC(=O)c1cccs1)c1ccc(C(F)(F)F)cc1` gave a composite z-score of 0.0126.
For the molecule `COC(=O)C1=CC(CCCO)=CC(C2CC2)N(C)C=C1C(=O)OC` (configuration not stated), the composite z-score was 0.687.
The same measure, in the same setting: next, `CC(=O)c1ccc(C(O)C2C=CC3C(=O)N(c4ccccc4)C(=O)C3N2Nc2ccc(C#N)cc2)cc1` (configuration not stated): -0.1; `COCCOC(=O)N1C(=O)[C@@]2(c3cc(C#CC4=CCCCC4)ccc31)[C@H](c1ccc(OCCO)cc1)N1[C@H](c3ccccc3)[C@H](c3ccccc3)OC(=O)[C@H]1[C@@H]2C(=O)NC[C@H](O)c1ccccc1`: 0.875; `CCCC[C@@H]1C[C@H]1[C@@H](NC(=O)Cc1ccccc1)c1ccc(-c2ccccc2)cc1`: -0.273.
`CCCCN1CC=CC23O[C@@H]4/C=C\CCC(C)OC(=O)C4[C@H]2C(=O)N(C(CO)C(C)C)[C@@H]3C1=O` (some centres not stated) showed a composite z-score of 1.13.
As for `CO[C@H]1O[C@H](CO)[C@@H](OC(=O)Nc2ccccc2-c2ccccc2)[C@H](OC(=O)Nc2ccc3c(c2)OCO3)[C@H]1OC(=O)Nc1ccc2c(c1)OCO2`, the composite z-score came out at 1.11.
`C=CCN1C(=O)[C@@]2(O[C@@H](CCn3cc([C@H](O)c4ccccc4)nn3)[C@H]([Si](C)(C)c3ccc(OC)cc3)[C@H]2C)c2cc(N3CCC3=O)ccc21` came in with a composite z-score of 0.249.
With `C=CCN1C(=O)[C@@]2(CCS(=O)(=O)c3ccccc3)N=C(c3ccc(OCCCO)cc3)O[C@H]2c2ccccc21`, the composite z-score worked out at 0.207.
On the same count and under the same terms, next, `COC(=O)CCCCCCC(=O)Nc1ccc(NC(=O)CCCC[P+](c2ccccc2)(c2ccccc2)c2ccccc2)cc1`: 0.116; `CC(CO)N1C(=O)[C@@H]2[C@H]3C(=O)OCC=C[C@H]3OC23C=CCN(C(C)(C)C)C(=O)[C@@H]13` (some centres not stated): -0.604.
For `[N-]=[N+]=Nc1ccccc1[C@@H]1OC(c2ccc(OCCCO)cc2)=N[C@]1(Cc1ccccc1)C(=O)NCC(O)CO` (some centres not stated), the composite z-score came to 1.14.
On the same count and under the same terms, for `CC1CC/C=C\[C@H]2OC34C=CCN(c5ccc(Cl)cc5)C(=O)[C@H]3N(CCCCCO)C(=O)[C@]4(C)C2C(=O)O1` (some centres not stated) the value was -0.3; for `C=CCC(OC(C)=O)[C@@H]1[C@@H](N(Cc2cccc3ccccc23)C(=O)c2cccc3ccccc23)c2cc(OCCCO)ccc2N1C(=O)c1ccc(-c2ccccc2)cc1` (some centres not stated), -0.35; for `CN1C(=O)C2C=CC(C(O)c3ccccn3)N(N(c3ccccc3)c3ccccc3)C2C1=O` (configuration not stated), 1.04.
Still for that read-out and setting: next, `CC(C)(C)N1CC=CC23O[C@@H]4C=CCCOC(=O)C4[C@H]2C(=O)N(CCO)[C@@H]3C1=O` (some centres not stated): -0.155.
`Cc1ccc(S[C@]2(C(=O)NCCCN(C)C)CC(=O)N(C3CCCCC3)[C@@H]2c2ccc(CO)cc2)cc1` registered a composite z-score of -0.183.
Molecule `CCOc1cc(C(O)C2C=CC3C(=O)N(c4ccccc4)C(=O)C3N2Nc2ccc(C#N)cc2)ccc1O` (configuration not stated) came in with a composite z-score of 0.876.
`COCCOC(=O)N1C(=O)[C@@]2(c3cc(C#Cc4ccc(OC)cc4)ccc31)[C@H](C(=O)Nc1nc3ccccc3s1)[C@H]1C(=O)O[C@H](c3ccccc3)[C@H](c3ccccc3)N1[C@@H]2c1ccc(OCCO)cc1`: the composite z-score is -0.38.
`O=C1O[C@H](c2ccccc2)[C@H](c2ccccc2)N2[C@H]1[C@@H](C(=O)NC[C@H](O)c1ccccc1)[C@]1(C(=O)Nc3ccc(C#CCCO)cc31)[C@H]2c1ccc(OCCO)cc1` registered a composite z-score of -0.0479.
The molecule `CCC(CC)C(O)C1C=CC2C(=O)N(c3ccccc3)C(=O)C2N1Nc1ccc(C(C)C)cc1` (configuration not stated) displayed a composite z-score of 0.359.
On to `C=CCC(OC(C)=O)[C@@H]1[C@@H](N(Cc2cccc3ccccc23)C(=O)Cc2ccc(OC)cc2)c2cc(OCCCO)ccc2N1C(=O)c1ccc2ccccc2n1` (some centres not stated), for which the composite z-score worked out at 0.449.
Still for that read-out and setting: for `C=C(C)c1cc2c(c(CCCCCC)n1)[Si](C(C)C)(C(C)C)OC2` the value was -0.603; for `COCCOC(=O)N1C(=O)[C@@]2(c3cc(C#CC4=CCCCC4)ccc31)[C@H](c1ccccc1OCCO)N1[C@H](c3ccccc3)[C@H](c3ccccc3)OC(=O)[C@H]1[C@@H]2C(=O)Nc1nc2ccccc2s1`, -0.375.
Consider `O=C1NC(=O)C2C1C=CC(C(O)c1cccc3ccccc13)N2Nc1ccc(Cl)cc1Cl` (configuration not stated), for which the composite z-score was determined as 0.818.
The molecule `CN(C)C(=O)[C@@]1(Cc2ccccc2CN=[N+]=[N-])N=C(c2ccc(OCCCO)cc2)O[C@H]1c1ccccc1CN=[N+]=[N-]` yielded a composite z-score of 0.15.

These data come from PubChem BioAssay.
